Experiment [1] relates to Vero E6 infected with SARS-CoV-2. In words: morphology score (similarity to uninfected cells); higher = more like uninfected cells. The note with it: 24 h.
For experiment [2] the test system is unchanged. The experiment can be described thus: SARS-CoV-2 infection rate relative to infected DMSO; higher = more infection, active = 60 or less. To be noted: 24 h.

In experiment [1], `CCOc1ccccc1C(=O)O` [2-ethoxybenzoic-acid] (10 µM) displayed a morphology score of 0.0437. The SARS-CoV-2 infection rate in experiment [2] is 115% (inactive).
As for `Nc1nc(N)nc(-c2cc(Cl)ccc2Cl)n1` [irsogladine] (10 µM), the morphology score in experiment [1] came out at 0.168. The SARS-CoV-2 infection rate in experiment [2] was 94.5% (inactive).
In the same order, the values of `CN1CCN(c2ccc3ccccc3n2)CC1` [N-methylquipazine] (10 µM) are 0.139 and 100% (inactive).
In the same order, the values of `Cc1c(NC(=O)OC[C@@H]2COCCN2)cn2ncnc(Nc3ccc4c(cnn4Cc4cccc(F)c4)c3)c12` (0.833333 µM) are -0.105 and 102% (inactive).
In the same order, the values of `O=S(=O)(O)CCSSCCS(=O)(=O)O` [dimesna] (10 µM) are 0.144 and 104% (inactive).
The compound `Oc1cc(O)c2c(c1)O[C@H](c1ccc(O)c(O)c1)[C@H](O)[C@H]2c1c(O)cc(O)c2c1O[C@H](c1ccc(O)c(O)c1)[C@H](O)C2` [procyanidin-B-2] (10 µM) had a morphology score in experiment [1] of 0.114. In experiment [2], the SARS-CoV-2 infection rate is 106% (inactive).
For the compound `CC(C)[C@H]1CC[C@H](C(=O)N[C@H](Cc2ccccc2)C(=O)O)CC1` [nateglinide] (10 µM), in experiment [1], the morphology score was found to be 0.0232. Also, in experiment [2], the SARS-CoV-2 infection rate is 94.5% (inactive).
In the same order, the values of `O=C(O)P(=O)(O)O` [foscarnet] (10 µM) are 0.202 and 98% (inactive).
Compound `Cc1ccc(-c2ncc(Cl)cc2-c2ccc(S(C)(=O)=O)cc2)cn1` [etoricoxib] (10 µM) returned a morphology score in experiment [1] of -0.139. Further, the SARS-CoV-2 infection rate in experiment [2] is 114% (inactive).
